Experimental data as given in ChEMBL document CHEMBL3988442, “University of Dundee, Small-Polar-MMV Screening Library” (2021).
In all, about 48,000 compounds went through this assay and about 13,000 (27%) showed an effect of 50% or more. This is one part of the list.

System: Wolbachia pipientis
Test: Anti-Wolbachia Cell-Based Screen
Assay type: functional
Design: scale not given: in the data most compounds retested in dose-response had high values
Conditions: 5 µM

SMILES | Percent Effect [%]
Cc1ccc2oc(=O)n(CC(=O)N3CCC4(CC3)CN(C)C(=O)O4)c2c1 | -3.778
Cc1occc1C(=O)N1Cc2nccn2CC(CN2CCCC2)C1.O=C(O)C(F)(F)F (configuration not stated) | -14.64
Cc1ccc(C(=O)N2CCCC(c3nncn3C)C2)c(C)c1 (configuration not stated) | 142.4
CCC(=O)NCc1cc(Br)ccc1OC(F)F | -1.176
Cc1noc(COCC(=O)Nc2ccc(Br)c(C)n2)n1 | 11.2
Cc1nnc2n1CCN(Cc1csc(-c3ncccn3)n1)C2 | 110.5
CC(NC(=O)CCCc1ccc(Cl)cc1)c1nnn[nH]1 (configuration not stated) | -9.693
CN(Cc1ccccc1F)C(=O)CS(=O)(=O)Cc1ccc(Cl)c(Cl)c1 | 6.215
Cn1cccc1C(=O)N1C[C@@H]2COC[C@]2(CNS(C)(=O)=O)C1 | -3.959
COC[C@@H]1CCC[C@]12CN(S(=O)(=O)c1cccs1)CCO2 | -10.75
CCc1cc(O)nc(C2CCCN2C(=O)c2cc(C)no2)n1 (configuration not stated) | -6.64
Cc1ncc(C(=O)N2CCCC(n3cccn3)C2)s1 (configuration not stated) | 111.9
CC(C)n1cc(C(=O)N2Cc3ccccc3OC3(CCOCC3)C2)cn1 | -9.745
CCc1nc(CCNc2ncccc2C#N)sc1C | -8.813
CCn1cc(CN(C)S(=O)(=O)c2ccc(Cl)cc2)cn1 | -0.8604
Cc1ccc2nc(C(=O)N3CC(n4nc(C)cc4C)C3)cn2c1 | -3.622
CC(=O)N1N=C(c2cccs2)OC1C(=O)Nc1ccccc1 (configuration not stated) | 103.8
COc1ccc(Cl)cc1NC(=O)CNc1ccn(CC(N)=O)n1 | 12.03
O=C1NCc2ccc(NC(=O)C3CCCN3c3nccs3)cc21 (configuration not stated) | -9.996
CCOC(=O)CC(NC(=O)c1cn(Cc2ccccc2F)nn1)C(C)C (configuration not stated) | 0.973
N#Cc1ccc(S(=O)(=O)Nc2ccccc2C#N)cn1 | -3.183
CSCCC(=O)N1CCN(CC(C)(C)O)CC1 | -39.31
Cn1cc(CN2CCC(c3cc(COc4ccc(Cl)cc4)[nH]n3)C2)cn1 (configuration not stated) | 120.4
Cc1noc([C@@]23CCO[C@@H]2CCN(CC2CCOCC2)C3)n1.O=C(O)C(F)(F)F | -22.2
CCO[C@H]1CC[C@H]2[C@H]1OCCN2C(=O)COc1ccccc1 | 74.73

SMILES | Percent Effect [%]
Cc1cc(C)n(CCC2CC(=O)Nc3cc(O)c(C)cc32)n1 (configuration not stated) | -2.617
CC(C)n1ccnc1C1CCN(C(=O)C2COc3ccccc3O2)CC1 (configuration not stated) | -5.747
CC(=O)NCc1noc2c1CN(Cc1cccs1)CC2 | -5.877
CNC(=O)CN1CC[C@H]2CN(C(=O)c3cc[nH]n3)C[C@H]2C1.O=C(O)C(F)(F)F | 106.6
COCCC(=O)N1CCN(CCN(C)C)c2ncccc2C1 | 4.239
NC(=O)C(NC1CCN(CC2CCCCC2)CC1)c1ccc(F)cc1 (configuration not stated) | 3.018
COCCN(CCOC)C(=O)c1ccoc1C | -2.566
CCS(=O)(=O)N1CCC2(CC(=O)N(c3cncnc3)C2)C1 (configuration not stated) | -9.187
Cc1nccn1CC1CCCN1CCCc1nc(-c2cccs2)no1 (configuration not stated) | 8.035
Cc1nc(Nc2ccccn2)cc(C2CCCN2Cc2ncc[nH]2)n1 (configuration not stated) | 129.4
CC(NC(=O)NCC1(N2CCCCC2)CCCCC1)c1nncn1C (configuration not stated) | 3.494
COc1cc(F)ccc1N1CCN(Cc2nnc(C3CC3)o2)CC1 | -5.388
CC(C)(C)c1cc(NC(=O)CN2CCCC2Cn2cccn2)on1 (configuration not stated) | 83.96
O=C(CCCc1cn[nH]c1)N1CCOCC(O)C1 (configuration not stated) | -4.397
COC(=O)c1cc(CN2CCN(c3nc(C)cnc3C)CC2)ccc1O | -22.17
CCn1cc(NC(=O)NCC(O)CN2CCCCC2)cn1 (configuration not stated) | -8.278
Cc1nc(CNC(=O)NC2CCN(c3cccc(Cl)c3)C2)no1 (configuration not stated) | 1.056
CC1COC2(CCN(C(=O)Cc3ccncc3)CC2)C1.O=C(O)C(F)(F)F (configuration not stated) | 99.32
O=C(NCc1nc2ccccc2[nH]1)c1cc2n(n1)CCCO2 | 4.478
N#Cc1cccc(NC(=O)N2CCCC(N3CCCC3=O)C2)c1 (configuration not stated) | -2.402
CNc1nccnc1C1CN(Cc2ccc(OCC(=O)O)cc2)CCO1 (configuration not stated) | 142.7
CN(C)CCN1CCOCC2(C1)CN(Cc1ccco1)CCO2.O=C(O)C(F)(F)F.O=C(O)C(F)(F)F.O=C(O)C(F)(F)F (configuration not stated) | 27
CCOc1cc(C)nc(N2CCN(C(=O)c3ccnn3C)CC2)n1 | 4.776
N#Cc1cccc(CN2CCn3cc(CNC(=O)C4CCC4)nc3C2)c1 | -7.661
COc1ccc(CN2CCOC(CCc3ccnc(N)c3)C2)cc1 (configuration not stated) | 124.3

SMILES | Percent Effect [%]
COCC1CCCN(C(=O)c2cc(Cn3ccc4ccccc43)[nH]n2)C1 (configuration not stated) | -4.391
Cc1nc(CN(C)C2CCN(CC3CCCCC3)C2)no1 (configuration not stated) | 12.52
CCOC(=O)C1(CCOC)CCN(Cc2nccn2CC)CC1 | -7.374
CCCn1nccc1C(=O)N1CCCC(C(=O)CCc2ccccc2)C1 (configuration not stated) | 3.228
CCOCCn1nc(C)cc1C(=O)N1CC[C@](O)(CC)[C@H](O)C1 | -19.56
CCN1CCN(CC(=O)N2CCOC(Cc3ccc(OC)cc3)C2)CC1 (configuration not stated) | -7.63
O=C(c1cccs1)N1CCCC(c2cc(C(F)F)n3ncnc3n2)C1 (configuration not stated) | 74.84
O=C(O)C(F)(F)F.O=C(c1ccc(O)cc1)N1C[C@@H]2OCCN(c3ncccn3)[C@@H]2C1 | 101.3
CCc1nccn1C1CCCN(C(=O)c2ccc3nnc(C)n3c2)C1 (configuration not stated) | 92.62
CN(C)C(=O)C1CN(c2ncccn2)CCN1C (configuration not stated) | 84.43
Cc1nc(Nc2cnccn2)cc(C2CCCN2)n1.Cl (configuration not stated) | 92.06
CCc1nc(CN2CCCN(c3ncnc4ccsc34)CC2)no1 | -84.77
Cc1cc2c(=O)n(CCOCCO)cnc2s1 | -13.8
COCC(=O)N1CCc2ccc(=O)n(Cc3csc(C)n3)c2CC1.O=C(O)C(F)(F)F | -6.118
Cc1cc(C)n(CCN(C)c2ccc(-c3nc(C4CC4)no3)cn2)n1 | -7.447
Cc1nn(C)c(C)c1NC(=O)CN1CCCC1c1noc(C(C)C)n1 (configuration not stated) | -6.278
CN(C)C(=O)Cn1c2c(ccc1=O)CC(NCc1ccoc1)CC2.O=C(O)C(F)(F)F (configuration not stated) | -9.512
O=C(CCn1cncn1)N1CCC2(CC1)[C@H](O)C[C@@H]2OCCO | -12.21
COc1ccc(NC(=O)N2CCC(c3noc(C)n3)CC2)cc1C | -0.09079
Cc1noc(CCCc2nc(C3CCOC3)no2)n1 (configuration not stated) | 78.93
Cc1cc(C)n(CC(=O)NC2CCCCNC2=O)n1 (configuration not stated) | -5.953
CCCc1noc(CNc2cc(C[S+](C)[O-])ccc2Cl)n1 (configuration not stated) | -7.446
Nc1nc2c(c(NCc3cnc4c(c3)CCC4)n1)CCNC2 | 77.65
CC(=O)N1CCN(Cc2cccs2)CC2(CC(=O)N(C)C2)C1.O=C(O)C(F)(F)F (configuration not stated) | 101.6
Cc1ccc(S(=O)(=O)NC2CCC(=O)NC2)cc1Br (configuration not stated) | -11.56

SMILES | Percent Effect [%]
Cc1ccc(S(=O)(=O)NCc2cccc(C(=O)N3CCCC3)c2)cc1F | 110.6
CC(c1ncc(C(C)(C)C)o1)N1CCN(Cc2ccco2)CC1 (configuration not stated) | 19.54
CCS(=O)(=O)CCSc1ccc(Br)cc1 | 61.96
CCS(=O)(=O)N1CCCn2nnc(CNC(C)=O)c2C1 | 115.8439
O=C(Nc1cc(Cl)ccc1N1CCCCC1)c1ccccn1 | -5.482
COCCCNC(=O)COc1ccccc1C(F)(F)F | 10.69
O=C(c1cc(C2CCCCN2C(=O)C2CCC2)n[nH]1)N1CCOCC1 (configuration not stated) | 97.85
Cc1ccc(S(=O)(=O)NC(C)C#N)cc1Br (configuration not stated) | -6.675
O=C1CCC(C(=O)N2CCC(Cn3cc(C4CCCC4)nn3)CC2)=NN1 | -1.401
CCOC(=O)C1CCN(Cc2c(O)ccc3oc4c(c23)CCCC4)CC1 | 10.57
Cc1ccc(C(=O)N2CCC3(CCCN(c4ccc(C)nn4)C3)C2)cn1 (configuration not stated) | 4.152
COCCOc1ncccc1C(=O)N(C)c1ccc(OC)nc1 | -5.142
CCOCc1nn(CC2CC2)c2c1CN(Cc1ccco1)CC2.O=C(O)C(F)(F)F | -45.76
c1ccc(CN2CCC(NCCSc3cnn[nH]3)C2)cc1 (configuration not stated) | -16.66
CCn1ccnc1CN(C)c1cc(C2CC2)ncn1 | 1.234
Cc1ncsc1CN1Cc2cn(C)nc2C(COCC2CC2)C1.O=C(O)C(F)(F)F.O=C(O)C(F)(F)F (configuration not stated) | 13.37
O=C(OCCNc1ncccn1)c1ccc(Cl)s1 | -0.7929
O=C(CCC(=O)N1CCNC(=O)C1c1cccc(F)c1)NC1CCCC1 (configuration not stated) | -14.56
CCc1nc(C2CCCN(C(=O)NCCOC)C2)no1 (configuration not stated) | 110.5
O=C(N1CCOCC1)N1C[C@@H]2OCCN(C(=O)c3ccco3)[C@@H]2C1 | -0.4256
Cc1noc(C(C)C)c1C(=O)NCc1cccc(CN(C)C)c1 | 74.15
CC(=O)NCCC(=O)NC1(c2ccc(Cl)c(Cl)c2)CC1 | 3.477
